The results in this text go back to PubChem BioAssay (EPA / NIEHS).

Assay [1] in a line: ATG_M_61_CIS: Attagene CIS-FACTORIAL HepG2 Assay for M61 Transcription Factor (Internal Marker) (AID 2282937). Conditions: HepG2 Attagene CIS-FACTORIAL M61 internal marker reporter; actives raise or lower the signal. The method, boiled down:
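Readout is reporter mRNA by RT-PCR, fluorescent primer extension and capillary electrophoresis, with gain or loss fitted relative to DMSO. Transfected HepG2 cells carrying endogenous-TF-driven cis reporters were exposed to chemicals for 24 hours.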

Assay [2] is described as follows: ATG_EGR_CIS: Attagene CIS-FACTORIAL HepG2 Assay for human Early Growth Response 1 (EGR1) (AID 2282938). Conditions: HepG2 Attagene CIS-FACTORIAL EGR reporter mRNA; actives raise or lower the signal. The method, boiled down: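 After 24 h compound exposure, RNA from reporter-transfected HepG2 cells was reverse-transcribed, PCR-amplified, fluorescently labelled and resolved by capillary electrophoresis. EGR1 reporter transcript changes, up or down, were fitted against DMSO, reflecting endogenous transcription-factor activity.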

The nature of assay [3]: ATG_M_19_CIS: Attagene CIS-FACTORIAL HepG2 Assay for M19 Transcription Factor (Internal Marker) (AID 2282939). Conditions: HepG2 Attagene CIS-FACTORIAL M19 internal marker reporter; actives raise or lower the signal. The procedure, abridged:
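Chemical-treated HepG2 (24 h) with MRTU constructs; reporter transcripts detected by fluorescent RT-PCR fragment analysis on capillary electrophoresis. Internal background marker, DMSO as baseline.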

A short description of assay [4]: ATG_ERE_CIS: Attagene CIS-FACTORIAL HepG2 Assay for Estrogen Response Element (ERE) (AID 2282940). The following applies: HepG2 ERE cis-reporter, Attagene RNA transcript; actives raise or lower the signal. The procedure, abridged:
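Human liver cells (HepG2) bearing transiently transfected, promoter-regulated reporter units were exposed 24 h. Reporter mRNA induction was detected by capillary electrophoresis of labelled RT-PCR products and fitted bidirectionally to DMSO.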

Assay [5] is described as follows: ATG_Ets_CIS: Attagene CIS-FACTORIAL HepG2 Assay for human Erythroblast Transformation Specific (ETS) (AID 2282941). Conditions: HepG2 ETS cis-reporter transcription, actives raise or lower the signal. The procedure, abridged:
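Endogenous transcription factor activity read as reporter mRNA via RT-PCR and capillary electrophoresis, with gain or loss fitted bidirectionally against DMSO. Human HepG2 liver cells, transiently transfected CIS reporter constructs, 24 h exposure.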

In assay [6] the target is Hepatocyte nuclear factor 3-beta (Homo sapiens) (UniProt Q9Y261). As to the kind of experiment: ATG_FoxA2_CIS: Attagene CIS-FACTORIAL HepG2 Assay for human Forkhead box A2 (FOXA2) (AID 2282942). Conditions: HepG2 cis-reporter transcription factor activity, 24 h; actives raise or lower the signal. The procedure, abridged: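 Endogenous transcription factor activity is captured via cis-element-driven reporter transcripts in transfected HepG2. Total RNA taken at 24 h post-dosing; labelled RT-PCR products resolved by capillary electrophoresis. Gain or loss fitted versus DMSO.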
Chain of Hepatocyte nuclear factor 3-beta (Homo sapiens) (Q9Y261 whole entry, looked up): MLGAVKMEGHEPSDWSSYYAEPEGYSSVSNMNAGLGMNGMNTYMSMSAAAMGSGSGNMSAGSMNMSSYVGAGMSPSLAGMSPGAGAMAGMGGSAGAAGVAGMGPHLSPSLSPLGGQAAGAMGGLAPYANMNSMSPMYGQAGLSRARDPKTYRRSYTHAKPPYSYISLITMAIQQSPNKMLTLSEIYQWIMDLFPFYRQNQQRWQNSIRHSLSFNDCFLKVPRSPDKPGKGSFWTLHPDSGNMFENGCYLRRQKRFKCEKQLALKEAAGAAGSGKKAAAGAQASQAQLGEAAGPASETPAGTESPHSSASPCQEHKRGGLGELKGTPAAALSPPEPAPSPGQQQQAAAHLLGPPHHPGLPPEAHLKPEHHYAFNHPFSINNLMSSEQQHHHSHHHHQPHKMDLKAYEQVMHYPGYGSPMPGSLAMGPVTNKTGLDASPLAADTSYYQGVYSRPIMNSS

Assay [7] in a line: ATG_FoxO_CIS: Attagene CIS-FACTORIAL HepG2 Assay for human Forkhead box O (FoxO) (AID 2282943). The following applies: HepG2 Attagene cis-reporter, FoxO element, mRNA; actives raise or lower the signal. The method, boiled down:
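HepG2 cells transiently transfected with cis-element-driven reporter units report endogenous FoxO activity. After 24 h chemical exposure, reporter mRNA quantified by RT-PCR, fluorescent labeling, HpaI digestion and capillary electrophoresis; bidirectional fit versus DMSO.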

Assay [8] in a line: ATG_GATA_CIS: Attagene CIS-FACTORIAL HepG2 Assay for human GATA Binding Protein (AID 2282944). Conditions: HepG2 GATA cis-element reporter, Attagene multiplex mRNA; actives raise or lower the signal. The procedure, abridged: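 Transfected cis-reporter HepG2 cells were treated with chemicals for 24 hours. Total RNA was then converted to cDNA, amplified with reporter-specific primers and analysed by fluorescent capillary electrophoresis, using DMSO-treated wells as baseline.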

The nature of assay [9]: ATG_GLI_CIS: Attagene CIS-FACTORIAL HepG2 Assay for human Zinc Finger Protein GLI1 (AID 2282945). The following applies: HepG2, Attagene cis-factorial reporter mRNA, GLI element; actives raise or lower the signal. The procedure, abridged:
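Transiently transfected HepG2 cells report endogenous transcription factor activity via cis-element-driven reporter units. After 24 h compound exposure, reporter mRNA was measured by RT-PCR with capillary electrophoresis; bidirectional fitting against DMSO baseline.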

Assay [10] is described as follows: ATG_GRE_CIS: Attagene CIS-FACTORIAL HepG2 Assay for human Glucocorticoid Response Elements (GRE) (AID 2282947). Conditions: HepG2 GRE cis-reporter, Attagene multiplex mRNA; actives raise or lower the signal. The method, boiled down:
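Read-out: fluorescent reporter-transcript fragments separated by capillary electrophoresis after RT-PCR. Transiently transfected HepG2 cells carrying cis-element-driven reporter units were dosed for 24 h; gain or loss of signal fitted against DMSO control.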

Assay [11] is described as follows: ATG_ISRE_CIS: Attagene CIS-FACTORIAL HepG2 Assay for human Interferon Regulatory Factor 1 (IRF1) binding to an Interferon-Stimulated Response Element (ISRE) (AID 2282948). The following applies: HepG2 ISRE cis-reporter (Attagene), mRNA transcription readout; actives raise or lower the signal. The procedure, abridged:
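Endogenous transcription factor activity read as reporter transcript abundance via RT-PCR and capillary electrophoresis. HepG2 cells transiently transfected, 24 h chemical exposure. Gain or loss fitted against DMSO baseline.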

Assay [12] can be described thus: ATG_M_32_CIS: Attagene CIS-FACTORIAL HepG2 Assay for M32 Transcription Factor (Internal Marker) (AID 2282949).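 Also: background control marker of the multiplexed CIS panel rather than a real target.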 Conditions: HepG2 Attagene cis-factorial M32 reporter, mRNA; actives raise or lower the signal. The procedure, abridged: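 Using DMSO as baseline, bidirectional curve fits were applied to reporter mRNA signals. These came from transiently transfected HepG2 cells exposed for 24 h, with RNA analysed by RT-PCR, FAM primer extension, HpaI digestion and CE.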

Assay [13] is described as follows: ATG_M_06_CIS: Attagene CIS-FACTORIAL HepG2 Assay for M06 Transcription Factor (Internal Marker) (AID 2282950). Conditions: HepG2 Attagene CIS-FACTORIAL M06 internal marker reporter; actives raise or lower the signal. The method, boiled down: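 Cells (HepG2, transiently carrying cis-driven reporter units) receive chemical for 24 h before RNA isolation. Reporter cDNA is PCR-amplified, FAM-labelled by primer extension, HpaI-digested and sized on a capillary analyser.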

In assay [14] the target is Hypoxia-inducible factor 1-alpha (Homo sapiens) (UniProt Q16665). As to the kind of experiment: ATG_HIF1a_CIS: Attagene CIS-FACTORIAL HepG2 Assay for human Hypoxia Inducible Factor 1 (HIF1A) (AID 2282951). The following applies: HepG2 Attagene cis-factorial HIF1a reporter transcription; actives raise or lower the signal. The procedure, abridged:
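Activity is fitted in both directions relative to DMSO. Reporter transcripts are read by RT-PCR, fluorescent primer extension and capillary electrophoresis after 24 h chemical treatment. The cells are HepG2 carrying transiently transfected cis-element-driven reporter units responding to endogenous factors.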

The target in assay [15] is Hepatocyte nuclear factor 6 (Homo sapiens) (UniProt Q9UBC0). Description: ATG_HNF6_CIS: Attagene CIS-FACTORIAL HepG2 Assay for human Hepatocyte Nuclear Factor 6 (HNF6) (AID 2282952). Conditions: HepG2 Attagene cis-factorial HNF6 reporter transcription; actives raise or lower the signal. The method, boiled down: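 First, HepG2 cells were transfected with the multiplexed cis reporter library and dosed with chemical for 24 h. Next, RNA was reverse-transcribed, PCR-amplified and fluorescently labelled. Finally, HpaI-digested fragments were read by capillary electrophoresis.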
Chain of Hepatocyte nuclear factor 6 (Homo sapiens) (Q9UBC0 whole entry, looked up, the tested form may be a part): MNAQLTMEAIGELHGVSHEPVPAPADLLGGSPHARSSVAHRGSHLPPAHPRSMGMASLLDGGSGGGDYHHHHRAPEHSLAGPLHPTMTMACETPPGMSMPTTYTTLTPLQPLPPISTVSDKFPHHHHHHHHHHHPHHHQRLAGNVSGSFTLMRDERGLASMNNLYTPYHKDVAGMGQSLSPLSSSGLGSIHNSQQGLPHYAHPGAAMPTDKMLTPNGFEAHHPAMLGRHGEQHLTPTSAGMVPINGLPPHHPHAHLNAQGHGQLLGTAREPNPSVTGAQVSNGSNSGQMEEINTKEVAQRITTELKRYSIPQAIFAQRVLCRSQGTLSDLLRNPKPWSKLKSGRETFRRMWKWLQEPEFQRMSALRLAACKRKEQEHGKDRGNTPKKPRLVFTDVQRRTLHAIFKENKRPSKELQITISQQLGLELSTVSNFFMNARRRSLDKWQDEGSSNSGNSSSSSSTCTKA

Assay [16] in a line: ATG_MRE_CIS: Attagene CIS-FACTORIAL HepG2 Assay for human Metal Responsive Element (MRE) (AID 2282954). The following applies: HepG2 MRE cis-reporter transcription, Attagene multiplex; actives raise or lower the signal. The procedure, abridged:
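RT-PCR/capillary electrophoresis readout of reporter mRNA, 24 h post-dosing, in HepG2 cells transfected with multiplexed cis-regulated reporter constructs. Gain or loss of signal fitted bidirectionally against DMSO baseline.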

The nature of assay [17]: ATG_PBREM_CIS: Attagene CIS-FACTORIAL HepG2 Assay for human Phenobarbital-responsive Enhancer Module (PBREM) (AID 2282955). Conditions: HepG2 PBREM cis-reporter, Attagene multiplexed transcription; actives raise or lower the signal. The procedure, abridged: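 Endogenous transcription factor activity was read from reporter transcripts in transiently transfected human HepG2 liver cells after 24 h dosing. RT-PCR products were fluorescently labelled, HpaI-cut and sized by capillary electrophoresis; activity fitted bidirectionally against DMSO baseline.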

The target of assay [18] is Paired box protein Pax-6 (Homo sapiens) (UniProt P26367). Description: ATG_Pax6_CIS: Attagene CIS-FACTORIAL HepG2 Assay for human Paired Box 6 (PAX6) (AID 2282956). The following applies: HepG2 CIS-FACTORIAL PAX6 reporter transcription, RNA readout; actives raise or lower the signal. The procedure, abridged: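 Read-out is reporter transcript level, measured by RT-PCR with fluorescent primer extension and capillary electrophoresis after 24 h dosing of transfected HepG2 cells. Activity in either direction fitted relative to DMSO control.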
Chain of Paired box protein Pax-6 (Homo sapiens) (P26367 whole entry, looked up): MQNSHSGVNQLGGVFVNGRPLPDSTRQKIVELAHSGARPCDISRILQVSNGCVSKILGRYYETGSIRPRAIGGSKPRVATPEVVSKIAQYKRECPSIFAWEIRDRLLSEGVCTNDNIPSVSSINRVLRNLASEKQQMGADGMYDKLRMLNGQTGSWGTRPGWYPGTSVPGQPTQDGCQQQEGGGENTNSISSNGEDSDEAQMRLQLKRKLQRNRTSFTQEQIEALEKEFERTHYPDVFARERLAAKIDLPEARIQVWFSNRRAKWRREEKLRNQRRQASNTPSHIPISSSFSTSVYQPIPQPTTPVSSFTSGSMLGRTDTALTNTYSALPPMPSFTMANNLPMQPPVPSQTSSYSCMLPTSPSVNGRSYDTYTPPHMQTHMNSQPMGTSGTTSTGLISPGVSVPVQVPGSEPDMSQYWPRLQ

Assay [19] addresses Heat shock factor protein 1 (Homo sapiens) (UniProt Q00613). Description: ATG_HSE_CIS: Attagene CIS-FACTORIAL HepG2 Assay for human Heat Shock Transcription Factor 1 (HSE) (AID 2282953). The following applies: HepG2 HSE cis-reporter, Attagene RNA transcription; actives raise or lower the signal. The procedure, abridged: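 Liver-derived HepG2 cells carry transiently introduced multiple reporter units governed by cis promoters. Reporter RNA measured 24 h post-dose through reverse transcription, PCR amplification, fluorescent labelling and capillary electrophoresis, normalised to DMSO.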

The target of assay [20] is Bile acid receptor (Homo sapiens) (UniProt Q96RI1). Description: ATG_IR1_CIS: Attagene CIS-FACTORIAL HepG2 Assay for human Nuclear Receptor Subfamily 1 Group H Member 4 (NR1H4), IR1 submotif (AID 2282946). The following applies: IR1 reporter transcription, actives raise or lower the signal. The procedure, abridged: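 Fluorescence of capillary-separated, HpaI-digested RT-PCR reporter products gave IR1-element mRNA induction in HepG2 cells 24 h after dosing. Endogenous transcription factors drove the cis-regulated reporters; activity was fitted bidirectionally against DMSO.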
Chain of Bile acid receptor (Homo sapiens) (Q96RI1 whole entry, looked up): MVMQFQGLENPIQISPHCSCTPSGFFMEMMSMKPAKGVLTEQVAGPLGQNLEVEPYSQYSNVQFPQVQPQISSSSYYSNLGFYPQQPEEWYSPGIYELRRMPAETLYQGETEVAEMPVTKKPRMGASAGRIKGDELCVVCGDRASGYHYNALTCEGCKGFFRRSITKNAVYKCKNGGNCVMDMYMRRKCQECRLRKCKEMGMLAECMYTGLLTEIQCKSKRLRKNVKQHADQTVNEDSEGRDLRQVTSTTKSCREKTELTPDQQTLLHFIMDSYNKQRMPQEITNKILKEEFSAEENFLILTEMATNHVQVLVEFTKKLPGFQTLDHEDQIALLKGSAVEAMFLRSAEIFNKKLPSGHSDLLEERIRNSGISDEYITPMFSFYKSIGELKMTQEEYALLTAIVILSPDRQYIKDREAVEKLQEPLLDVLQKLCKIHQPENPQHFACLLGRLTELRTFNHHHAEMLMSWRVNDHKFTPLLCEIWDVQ

Calls of active or inactive are those of the source. The calls were made as follows: active = hit-call score of the fitted dose curve at least 0.9, where 1 is the maximum; inactive = score below 0.9.

Chain of Hypoxia-inducible factor 1-alpha (Homo sapiens) (Q16665 whole entry, looked up): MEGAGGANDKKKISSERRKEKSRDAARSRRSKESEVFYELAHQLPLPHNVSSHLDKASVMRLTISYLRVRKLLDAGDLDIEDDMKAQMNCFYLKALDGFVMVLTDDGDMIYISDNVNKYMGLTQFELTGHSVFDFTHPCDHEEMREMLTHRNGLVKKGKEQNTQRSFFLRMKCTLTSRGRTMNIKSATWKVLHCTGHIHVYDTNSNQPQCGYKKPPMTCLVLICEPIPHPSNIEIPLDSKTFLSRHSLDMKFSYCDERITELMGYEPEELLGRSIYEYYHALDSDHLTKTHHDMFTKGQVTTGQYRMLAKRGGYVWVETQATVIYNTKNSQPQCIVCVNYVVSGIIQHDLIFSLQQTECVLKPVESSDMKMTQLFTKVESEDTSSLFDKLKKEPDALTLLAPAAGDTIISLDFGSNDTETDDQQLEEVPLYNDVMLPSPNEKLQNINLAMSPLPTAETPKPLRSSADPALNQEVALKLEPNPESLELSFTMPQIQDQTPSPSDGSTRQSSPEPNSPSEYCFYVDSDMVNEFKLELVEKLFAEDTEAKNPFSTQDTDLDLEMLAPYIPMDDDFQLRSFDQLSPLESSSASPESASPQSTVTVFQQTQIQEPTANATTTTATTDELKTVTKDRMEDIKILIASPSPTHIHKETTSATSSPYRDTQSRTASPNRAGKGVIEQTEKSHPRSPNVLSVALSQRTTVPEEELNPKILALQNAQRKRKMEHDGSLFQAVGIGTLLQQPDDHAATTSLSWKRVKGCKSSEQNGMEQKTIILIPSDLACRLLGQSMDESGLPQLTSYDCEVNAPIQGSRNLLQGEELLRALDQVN
Chain of Heat shock factor protein 1 (Homo sapiens) (Q00613 whole entry, looked up): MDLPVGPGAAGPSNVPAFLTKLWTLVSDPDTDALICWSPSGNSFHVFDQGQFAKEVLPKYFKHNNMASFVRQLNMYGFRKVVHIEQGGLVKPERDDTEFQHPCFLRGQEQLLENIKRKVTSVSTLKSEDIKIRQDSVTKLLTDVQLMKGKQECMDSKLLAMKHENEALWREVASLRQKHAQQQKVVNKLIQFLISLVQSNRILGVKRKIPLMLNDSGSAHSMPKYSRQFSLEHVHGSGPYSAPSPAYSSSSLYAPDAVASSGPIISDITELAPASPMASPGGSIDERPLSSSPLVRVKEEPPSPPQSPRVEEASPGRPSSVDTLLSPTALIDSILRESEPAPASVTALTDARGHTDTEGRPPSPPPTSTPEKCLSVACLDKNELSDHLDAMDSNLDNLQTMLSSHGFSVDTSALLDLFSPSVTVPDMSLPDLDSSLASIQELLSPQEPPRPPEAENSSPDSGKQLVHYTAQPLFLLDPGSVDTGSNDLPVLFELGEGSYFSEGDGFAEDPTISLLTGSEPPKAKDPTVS

`Oc1ccc(Cc2ccc(O)cc2)cc1`: the compound was called inactive in assay [1], in assay [2], in assay [3], in assay [5], in [6] and in assay [7]. Besides, the result in assay [8], in assay [9], in assay [10], in assay [11], in assay [12] and in [13] was inactive. Besides, the compound was classed as inactive in assay [14], in assay [15], in [16], in [17] and in assay [18]. Also, the AC50 in assay [4] is 0.774 µM (active).

As to `Cc1cc(-c2cc(C)c(N)c(C)c2)cc(C)c1N`, the outcome in assay [1], in assay [2], in [3], in assay [4], in [5] and in [6] was inactive. Moreover, the result in assay [7], in assay [8], in assay [9], in [10], in assay [11] and in assay [12] was inactive. Besides, the compound was called inactive in assay [13], in assay [14], in assay [15], in assay [19], in [16] and in assay [17]. The compound was called inactive in assay [18].

In the case of `O=C(Cc1ccccc1)OCCc1ccccc1`, the outcome in assay [1], in assay [2], in assay [3], in [4], in [5] and in [6] was inactive. The compound was classed as inactive in assay [7], in assay [8], in assay [9], in assay [10], in [11] and in [12]. The call in [13], in assay [14], in assay [15], in assay [19], in [16] and in assay [18] was inactive.

For the compound `C=C(C)C(=O)OCC(CC)CCCC` (stereo not given), the compound was called inactive in assay [1], in assay [2], in assay [3], in [4], in [5] and in assay [6]. Moreover, the call in assay [7], in assay [8], in assay [9], in assay [10], in assay [11] and in [12] was inactive. The result in assay [14], in assay [15], in assay [19], in assay [16] and in assay [18] was inactive.

Take `Nc1nc(N)nc(Cl)n1`: the compound was called inactive in assay [1], in [2], in [3], in assay [4], in assay [5] and in assay [6]. For the same compound, the compound was called inactive in [7], in [8], in assay [9], in assay [10], in assay [13] and in assay [14]. Moreover, the compound was called inactive in assay [15], in assay [19], in [16], in assay [17] and in assay [18].

As for `c1ccc2sc(SNC3CCCCC3)nc2c1`, the outcome in [1], in assay [2], in assay [3], in [4], in [5] and in [6] was inactive. Further, the compound was called inactive in assay [7], in assay [20], in [10], in assay [11], in assay [12] and in assay [13]. Moreover, the compound was called inactive in [15] and in assay [17]. The concentration at half-maximal activity (AC50) in [9] was 159 µM (active); in [14], 100 µM (active); in [19], 159 µM (active); in assay [16], 119 µM (active); in assay [18] it was 154 µM (active).

Consider `O=C(CCl)NCO`, for which the compound was classed as inactive in assay [1], in [2], in [3], in assay [4], in assay [5] and in assay [6]. Also, the outcome in [7], in [8], in assay [9], in [12], in [13] and in assay [14] was inactive. Also, the outcome in assay [15], in [19], in assay [16], in assay [17] and in assay [18] was inactive.

What is called AC50 is the concentration giving half of the maximal activity seen.
